# Screens deposited in PubChem BioAssay by several laboratories.
# Rows were chosen to be rich in hits. Some 3.7% of all compounds tested hit in one or more screens of this group.
# Kir21 block = Kir2.1 (mouse) channel inhibition. P35561. HEK293-Kir2.1, FluxOR thallium flux fluorescence; active compounds read low. B-score at 10 µM. 0.85% of 310,000 active;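 active = fluorescence ratio B-score at or below minus 3 SD of library scores, with starting-brightness B-score within 2 SD, cut at about -4.2 in these data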;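 also: channel flux triggered by added potassium and thallium sulfate stimulus; B-score of peak minus minimum fluorescence over baseline after thallium stimulus; more negative B-score means stronger Kir2.1 block with less thallium influx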
# Target sequence (P35561 whole entry, looked up): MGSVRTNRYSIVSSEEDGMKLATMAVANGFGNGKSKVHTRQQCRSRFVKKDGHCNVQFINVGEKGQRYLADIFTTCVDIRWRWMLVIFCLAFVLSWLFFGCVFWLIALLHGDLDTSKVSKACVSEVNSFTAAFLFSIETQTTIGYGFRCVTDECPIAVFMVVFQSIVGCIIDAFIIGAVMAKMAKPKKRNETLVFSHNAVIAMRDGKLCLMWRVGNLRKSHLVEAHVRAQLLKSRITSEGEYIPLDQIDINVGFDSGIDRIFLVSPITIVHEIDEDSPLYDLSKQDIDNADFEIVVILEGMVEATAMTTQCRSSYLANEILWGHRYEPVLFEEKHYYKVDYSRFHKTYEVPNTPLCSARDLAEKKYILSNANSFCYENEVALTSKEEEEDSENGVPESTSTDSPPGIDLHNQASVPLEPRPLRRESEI
# TMEM16A inh = blocks the mouse calcium-activated chloride channel TMEM16A. HEK293 TMEM16A/YFP iodide influx fluorescence, ionomycin. normalized B-score (activity score, 25-100; higher = stronger inhibition) at 10 µM. 1.2% of 310,000 active. AID 588511;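 active = ratio plate-corrected score three or more library SD toward inhibition, starting fluorescence score within five deviations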;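 also: score derived from kinetic fluorescence span divided by baseline fluorescence per well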
# TMEM16A act = activators or potentiators of mouse TMEM16A chloride channel; AID 623877; B-score at 10 µM; HEK293 TMEM16A/YFP-H148Q/I152L, iodide quench fluorescence; active compounds read low; 0.3% of 340,000 active; Q8BHY3;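 active = fluorescence-ratio B-score plate-corrected deviation score at least 3 library SD below zero, with starting fluorescence score within 5 deviations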;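 also: channel opened by trigger with iodide after compound preincubation; score built on the fluorescence ratio of max minus min over baseline; more negative score means more quench and so TMEM16A activation or potentiation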
# CHT block = inhibitors of human choline transporter CHT. CHT-expressing cells, membrane potential dye, choline response; active compounds read low. B-score at 10 µM. 0.86% of 310,000 active;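 active = B-score over 3 SD under the library average, and starting fluorescence ratio not unusually high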;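 also: choline stimulus applied at its EC90 after an EC20 pre-addition; B-score computed on integrated fluorescence ratio after choline addition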
# GPR7 antag = human neuropeptides B/W receptor 1 antagonism; GPR7-expressing cells, fluorescence antagonist assay; inhibition, % at 4.4 µM; 1.1% of 290,000 active; P48145; in the data active = inhibition above about 16%, passing the limit was not always enough;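 also: cells stimulated with the agonist NPW; 0% = agonist with vehicle and 100% = vehicle without agonist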
# CHT allo act = allosterically activates the human high affinity choline transporter | Q9GZV3 | CHT-expressing cells, membrane potential dye, choline EC20; active compounds read high; LV-AA mutant CHT in HEK293 cells | B-score at 10 µM | 0.49% of 310,000 active | AID 488977;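 active = initial fluorescence not abnormally high and integrated response B-score, plate-corrected, over 3 SD above library mean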
# CHT block conf = human CHT inhibition, confirmatory screen. shares compounds with CHT block. CHT activity remaining % of control (active compounds read low), % at 10 µM. 70% of 2,400 active. CHT-expressing cells, choline membrane potential dye; LV-to-AA substituted CHT, HEK293 cells;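 active = choline transporter activity left, mean of duplicates at 10 µM, below buffer-only control mean minus 3 SD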;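 also: depolarization triggered by choline at its EC90 following an EC20 pre-addition; 0% = hemicholinium-3 full block and 100% = buffer-only control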
# HEK293 CHT ctr = activity in parental HEK293 cells lacking CHT. shares compounds with CHT block. membrane potential dye, choline response; active = decrease or increase beyond buffer ±3SD. membrane potential ratio readout (active if shifted either direction beyond buffer ±3SD; no single direction) at 10 µM. 4% of 2,400 active. AID 493222;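 also: parental cells lack the transporter so any hit is non-specific; ratio is peak minus trough fluorescence over baseline after EC90 choline challenge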
# Numbers without * were called inactive; i = inactive; nt = no result shown.
SMILES,Kir21 block,TMEM16A inh,TMEM16A act,CHT block,GPR7 antag,CHT allo act,CHT block conf,HEK293 CHT ctr
CC(C)Oc1ccc(/C=N/NC(=O)C(CSCc2ccccc2)NC(=O)c2ccc([N+](=O)[O-])cc2)cc1 (stereo not given),-0.51,i,i,-5.5*,-9,i,i,i
CCc1ccc(NC(=O)Nc2ccc3c(c2)N(C)C(=O)CS3)cc1,0.35,i,i,i,-3,i,nt,nt
CCOC(=O)C1=C(CCl)NC(=O)NC1c1ccc2c(c1)OCO2 (stereo not given),0.32,i,i,i,-5,i,nt,nt
NC(=O)CC(NC(=O)c1ccccc1)c1ccc(N2CCCCCCC2)c([N+](=O)[O-])c1 (stereo not given),-0.25,i,i,-11*,-2,i,1.4%*,i
Fc1cccc(CNCC2CCCO2)c1 (stereo not given),0.54,i,i,i,16,i,nt,nt
COc1cc(C(C(=O)NC2CCCC2)N(CCO)C(=O)Cn2nnc(-c3ccc(C)o3)n2)ccc1O (stereo not given),2.1,i,i,i,-13,i,nt,nt
CC(=O)N1CCN(c2nc(CC(C)C)c3c(c2C#N)CCC3)CC1,0.1,i,i,i,-4,i,nt,nt
CC1CCN(S(=O)(=O)c2nnc(NC(=O)c3cccc([N+](=O)[O-])c3)s2)CC1,1.9,i,i,-9.6*,-3,i,60%*,i
Cc1ccc(CCNS(=O)(=O)c2cc(Br)cnc2N)cc1,-0.5,i,i,i,-9,i,nt,nt
CCOc1[nH]c(/N=C/c2ccco2)c(C#N)c1C#N,nt,i,i,-5.1*,-1,i,53%*,i
O=C(NC1CC2CCCC(C1)N2C(=O)Nc1ccc(Cl)c(C(F)(F)F)c1)C1CC1 (stereo not given),1.3,i,i,i,-3,i,nt,nt
O=C(CCl)N(C1CCCC1)C1CCS(=O)(=O)C1 (stereo not given),-0.14,i,i,-5.1*,-12,i,i,i
COc1ccc(C2=Nn3c(nnc3C3CCCCC3)SC2)cc1OC,1.1,i,i,-6.8*,-28,i,52%*,i
COc1ccc(-n2c(SCC(=O)NCC3CCCO3)nc3ccccc32)cc1 (stereo not given),-0.42,i,i,-5.5*,8,i,i,i
COc1ccc(N2CCN(C(=O)c3cc(-c4cccs4)nc4ccccc34)CC2)cc1,-0.01,i,i,-6.1*,-11,i,i,i
CN(C)CCOC(=O)Cc1ccc(Cl)cc1,-0.25,i,i,-10*,3,i,63%*,i
O=C(NCC(c1cccnc1)N1CCOCC1)c1cccc(Cl)c1 (stereo not given),2,i,i,i,-3,i,nt,nt
CCOc1cc(/C=C2\C(=O)ON=C2c2ccccc2)cc(Br)c1O,-7.3*,i,i,-5.6*,7,i,44%*,i
Cc1ccc(-n2c(O)c(/C=N/Nc3ccc(S(=O)(=O)N4CCOCC4)cc3[N+](=O)[O-])c3ccccc3c2=O)c(C)c1,0.87,100*,i,-5.1*,0,i,27%*,i
COc1ccccc1-c1ccc(=O)n(CC(=O)NC2CCc3ccccc32)n1 (stereo not given),0.36,i,i,-8.4*,-3,i,i,i
CCCCNC(=O)c1ccccc1C(=O)NCCCC,-2,i,i,i,0,i,nt,nt
CC(C)c1ccc(-c2nnc(SCC(=O)NC3CC3)n2C)cc1,0,i,i,i,-2,i,nt,nt
NC(=O)CC(NC(=O)c1ccccc1)c1ccc(N2CCc3ccccc3C2)c([N+](=O)[O-])c1 (stereo not given),-0.92,i,i,-9.5*,14,i,18%*,i
CCOCCCN1CC(=O)N2[C@@H](Cc3c([nH]c4ccccc34)C2(C)C)C1=O,2.1,i,i,i,-5,i,nt,nt
S=c1[nH]nc(-c2ccccn2)n1/N=C/c1cccc(Cl)c1,0.02,i,i,-5.7*,-16,i,i,i
SMILES,Kir21 block,TMEM16A inh,TMEM16A act,CHT block,GPR7 antag,CHT allo act,CHT block conf,HEK293 CHT ctr
COc1ccccc1NC(=O)CN1C(=O)COc2ccc(S(=O)(=O)N3CCC(C)CC3)cc21,0.05,i,i,i,-4,i,nt,nt
O=C(Cn1cnc2nc3n(c2c1=O)CCC3)NCc1ccccc1,0.06,i,i,i,-8,i,nt,nt
CCOC(=O)C1(Cc2ccc(Cl)cc2)CCN(C(=O)CCc2ccncc2)CC1,0.27,i,i,i,-6,i,nt,nt
CCN(CC(=O)NC(C)(C)C)C(=O)c1ccccc1SCC(=O)NC1CCCCCCC1,1.6,i,i,i,5,i,nt,nt
CSCCC(NC(=O)COc1ccccc1)C(=O)OC(C)C(=O)Nc1ccccc1C (stereo not given),0.36,i,i,i,nt,i,nt,nt
CCN(CC)S(=O)(=O)c1ccc(C(=O)NCC(c2ccc(OC)cc2)N2CCOCC2)cc1 (stereo not given),0.32,i,i,i,6,i,nt,nt
CC(C)c1ccc(CNCc2ccccc2)cc1,-2.9,i,i,-5.1*,-7,i,42%*,-15*
Cc1cccc(NC(=S)NC(=O)CCc2ccccc2)c1C,0.65,i,i,i,-5,i,nt,nt
COc1ccc(N2CCN(S(=O)(=O)c3cc(-c4cc(C)no4)ccc3C(C)C)CC2)cc1,0.74,i,i,i,21,i,nt,nt
COc1ccccc1NC(=O)C1CCCN(c2nc(C)cc(C)n2)C1 (stereo not given),-0.58,i,i,-5.7*,1,i,i,i
COc1ccc(C(=O)C2CCCN(C(=O)c3cccc(N(C)C)c3)C2)cc1OC (stereo not given),0.99,i,i,i,-5,i,nt,nt
CCN(C(=O)c1ccco1)C1C2CC3CC(C2)CC1C3 (stereo not given),-2.4,i,i,i,-1,i,nt,nt
CCN(CC)c1ncnc2c1[nH]c1ccccc12,-0.09,i,i,-6.6*,-1,i,52%*,i
COc1ccc(C2=NN(c3nc(C(=O)O)cs3)C(O)(C(F)(F)F)C2)c(OC)c1 (stereo not given),-0.03,i,i,-8.9*,-10,i,42%*,i
Cc1ccc(-c2csc3ncnc(N4CCN(C)CC4)c23)cc1C,-0.62,i,i,-11*,-7,i,48%*,i
